Compounds with a hit are over-represented: about 2.4% of the library has one in this group of screens.
D2 PAM-1: Beta-Arrestin HTS for Positive Allosteric Modulators of the Human D2 Dopamine Receptor: Potentiators | potentiation, % (concentration not given with the values) | actives 0.23% (n = 360,000) | D(2) dopamine receptor (Homo sapiens), P14416 | DiscoveRx D2 beta-arrestin cells, luminescence, 90 min; 100% = 57 uM dopamine signal | AID 624464, 2012; in the data active = potentiation above about 50%; inconclusive = mostly about 30% to 49%
Target sequence (P14416 whole entry, looked up): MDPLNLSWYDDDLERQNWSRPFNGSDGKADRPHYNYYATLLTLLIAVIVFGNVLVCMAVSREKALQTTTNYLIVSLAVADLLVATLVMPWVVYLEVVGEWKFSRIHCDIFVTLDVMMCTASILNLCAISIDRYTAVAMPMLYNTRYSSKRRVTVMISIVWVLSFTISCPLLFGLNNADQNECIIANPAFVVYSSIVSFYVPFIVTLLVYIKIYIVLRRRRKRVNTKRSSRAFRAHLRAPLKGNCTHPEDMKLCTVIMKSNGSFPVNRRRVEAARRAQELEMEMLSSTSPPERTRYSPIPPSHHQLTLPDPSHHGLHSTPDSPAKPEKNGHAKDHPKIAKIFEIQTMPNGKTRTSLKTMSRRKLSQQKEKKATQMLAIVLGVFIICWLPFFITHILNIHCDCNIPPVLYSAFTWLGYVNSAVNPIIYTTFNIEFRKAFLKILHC
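PathHunter D2 cells, attached overnight at 37 deg C, received compound in DMSO plus dopamine at EC20 (50 nM final) for 90 min at 37 deg C. Beta-arrestin recruitment was read as luminescence after 1 h with detection reagent at ambient temperature.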
D2 ag-1: HTS Assay for Allosteric Agonists of the Human D2 Dopamine Receptor: Primary Screen for Agonists; D(2) dopamine receptor (Homo sapiens), P14416; HEK293 T-REx D2 cells, calcium flux agonist mode; activation, % at 2 µM; actives 0.53% (n = 340,000); AID 485358, 2010;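 active = activation over 3 SD above normal in the single-dose calcium agonist read, cut at about 30% in these data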; also: 0% is about no effect
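Calcium-flux readout, 1 cycle/sec over 180 s following compound pin transfer, in inducible HEK293 Trex D2 cells (force-coupled); dopamine controls included. Positive calcium responses during this window marked compounds as potential agonists.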
D2 antag: HTS Assay for Allosteric Antagonists of the Human D2 Dopamine Receptor: Primary Screen for Antagonists; D(2) dopamine receptor (Homo sapiens), P14416; HEK293 TREx D2 cells, calcium flux, dopamine EC80; inhibition, % at 10 µM; actives 2% (n = 340,000); AID 485344, 2010; in the data active = inhibition above about 30%; inactive = below that, where a call was filed; also: 0% is about no effect
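Antagonism is scored as inhibition of an EC80 dopamine-evoked calcium signal in a force-coupled, tetracycline-inducible HEK293 T-REx D2 line, with compound present 180 s before agonist.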
D2 PAM-2: HTS Assay for Positive Allosteric Modulators of the Human D2 Dopamine Receptor: Primary Screen for Potentiators; AID 485347, 2010; potentiation, % at 10 µM; actives 0.34% (n = 340,000); HEK293 T-REx D2, calcium flux, EC20 dopamine potentiation; D(2) dopamine receptor (Homo sapiens), P14416;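 active = potentiation over 3 SD above the plate norm, cut at about 30% in these data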; also: 0% is about no effect
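Calcium flux readout, no-wash dye, 1 read/s. Inducible HEK293 Trex D2 line, overnight 30 C. Compound alone 180 s (agonist flags), then EC20 dopamine, another 180 s to score potentiation.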
D2 ag-2: Beta-Arrestin HTS for Positive Allosteric Modulators of the Human D2 Dopamine Receptor: Agonists. D(2) dopamine receptor (Homo sapiens), P14416. DiscoveRx PathHunter D2 beta-arrestin, luminescence, 90 min; 100% = 57 uM dopamine signal. activation, % (concentration not given with the values). actives 0.084% (n = 360,000). AID 624465, 2012; in the data active = activation above about 40%; inconclusive = between about 15% and that limit
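Agonist mode: compounds alone added to overnight-plated D2 PathHunter cells for 90 min at 37 C, with 57 uM final dopamine (EC100) defining full response. Beta-arrestin recruitment detected by chemiluminescent reagent, read after 1 h at ambient temperature.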
D3 ag: qHTS of D3 Dopamine Receptor Agonist: D3 Dopamine Receptor B-arrestin Agonist Confirmatory Assay | shares compounds with D2 ag-1 | DiscoveRx D3 beta-arrestin cells, luminescence, 90 min | Potency, µM (doses to about 76.9 µM), for inactives: at the top dose activation, most hits filed as activators | actives 4% (n = 2,300);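 also: potency is read from the fitted curve at half-maximal effect; 100% = dopamine control response; nearly all actives have a fitted effect of over 70% in size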
D2 ag-3: qHTS of D3 Dopamine Receptor Agonist: D2 Dopamine Receptor B-arrestin Agonist Counterscreen. shares compounds with D2 ag-1. DiscoveRx PathHunter D2 beta-arrestin, luminescence, 90 min; response scale: percent relative to full dopamine signal. Potency, µM (highest dose often 76.9 µM), for inactives: top-dose activation, hits mostly activators. actives 5.9% (n = 2,300); also: potency is read from the fitted curve at half-maximal effect; % of control where 0% means no effect; nearly all actives have a fitted effect of over 70% in size
* marks the source's active call; other numbers are inactive results; ? = inconclusive; . = no result shown. Unless noted, calls follow the shape of the dose curve; as a rule, active = well fitted activation curve with a large enough effect; inconclusive = small, poorly fitted or top-dose-only effect; inactive = flat fitted curve, though single readings scatter.

SMILES	D2 PAM-1	D2 ag-1	D2 antag	D2 PAM-2	D2 ag-2	D3 ag	D2 ag-3
Cc1ccc(Sc2ccc(N3CCCC(C(=O)Nc4ccc(F)cc4)C3)nn2)cc1 (stereo not drawn)	.	0	.	-4	.	.	.
COc1cc2c(C#CCCO)c(-c3ccc(C#N)cc3)oc(=O)c2cc1OC	0	0	26	-10	0	8%	-1%
Cc1nc2c(C(=O)NCCc3ccc(Cl)cc3)c[nH]n2c(=O)c1Cc1ccccc1F	.	.	.	-16	.	.	.
O=C(CCN1CCN(c2ccccc2)CC1)NNC(=O)Cc1ccccc1Cl	-20	81*	48*	-25	9	6%	18%
O=S(=O)(NCC(c1cccnc1)N1CCN(Cc2ccccc2)CC1)c1ccccc1 (stereo not drawn)	-11	61*	30	-16	-6	-2%	6%
CCc1cccc(NC(=O)CSc2n[nH]c(-c3ccccc3Cl)n2)c1	.	0	.	-10	.	.	.
CCOC(=O)Cc1csc(NC(=O)CN2CCN(c3ccccc3)CC2)n1	6	5	15	9	6	10%	26%
Cc1ccc(CSc2cn(CC(=O)N3CCCCC3)c3ccccc23)cc1	.	0	.	-2	.	.	.
Cc1ccc(CCNC(=O)c2cc3c(-c4ccccc4F)nn(C)c3s2)cc1	.	0	.	-14	.	.	.
CCOC(=O)C1=C(C)N(CCCCCC(=O)O)C(=O)NC1c1cccc([N+](=O)[O-])c1 (stereo not drawn)	-25	0	2	6	0	.	.
CC(=O)Nc1ccc(OCC(O)Cn2c(C)nc3ccccc32)cc1 (stereo not drawn)	-10	1	-6	23	0	.	.
Cc1cc(F)c(F)c(C(=O)N2CCCCC2C)c1Cl (stereo not drawn)	-6	0	-31	1	-1	.	.
c1ccc(N2CCN(C3CCSC3)CC2)cc1 (stereo not drawn)	-18	41*	18	-35	4	-9%	10%
COc1ccc(Nc2nc(CC(C)=O)ns2)cc1	-5	1	10	-3	-2	.	.
Cc1ccc(S(=O)(=O)Cc2nc(-c3ccc(C(=O)NCc4ccccc4)cc3)oc2C)cc1	.	0	.	-8	.	.	.
CCn1c(SCc2ccc([N+](=O)[O-])cc2)nnc1C(C)NC(=O)c1ccc(C)cc1 (stereo not drawn)	-7	0	-5	-5	-1	.	.
Cc1ccc(C(=O)OC(C)C(=O)NC(C)CCc2ccccc2)o1 (stereo not drawn)	-1	0	-35	11	-2	-6%	-1%
c1ccc(N2CCN(C3CC4CCC3C4)CC2)cc1 (stereo not drawn)	-5	54*	87*	-12	-2	-3%	7%
COc1ccccc1CNC(=O)Cn1c(=O)oc2cc(S(=O)(=O)N3CCC(C)CC3)ccc21	.	-1	.	-6	.	.	.
COC(=O)C(NC(=O)c1ccco1)(Nc1cc(C)ccn1)C(F)(F)F (stereo not drawn)	-2	0	-10	8	3	.	.
C=CCN=c1scc(-c2ccco2)n1/N=C/c1ccc(O)c(O)c1O	101*	74*	88*	-34	90*	40µM*	35µM*
COc1ccccc1C(=O)NC1CCCc2ccccc21 (stereo not drawn)	-5	2	8	2	2	.	.
Cc1ccc(N2CCN(C(=O)NCc3noc4ccccc34)CC2C)cc1 (stereo not drawn)	.	0	.	-14	.	.	.
O=S(=O)(c1ccc(Cl)cc1)N1CCc2ccccc21	-1	1	1	11	-6	.	.
CCc1ccc2oc(-c3cc(NC(=O)C(C)C)cc(C)c3O)nc2c1	.	-1	.	-1	.	.	.
SMILES	D2 PAM-1	D2 ag-1	D2 antag	D2 PAM-2	D2 ag-2	D3 ag	D2 ag-3
Cc1ccc(NC(=O)c2cc(S(=O)(=O)NC3CCCCC3)ccc2F)cc1Cl	.	0	.	10	.	.	.
O=C(/C=C/c1ccccc1Cl)N(c1ccccn1)C1CCCCC1	5	77*	99*	-28	?	9%	?
CS(=O)(=O)N(CC(=O)N1CCOCC1)c1cccc(Cl)c1	-2	.	.	.	-3	.	.
COc1ccc(CN2CCc3c(c(=O)n4ncc(C(=O)N5CCN(c6ccccc6F)CC5)c4n3C)C2)cc1	.	.	.	3	.	.	.
O=C(CN1CCN(c2ccccc2)CC1)Nc1ccc(-n2cnnn2)cc1	-1	69*	51*	-22	11	?	?
COc1ccc(OCc2cc(C(=O)NC3Cc4ccccc4C3)no2)c(Cl)c1	5	.	.	3	-1	2%	0%
CNC(=O)N(O)C1N(/N=C/c2cc(Br)ccc2O)C(=S)SC1(C)C (stereo not drawn)	12	48*	50*	-19	59*	-8%	?
COc1ccc(N(CC(=O)Nc2ccc3c(c2)OCO3)S(=O)(=O)c2ccccc2)cc1OC	4	-1	8	0	1	.	.
CCOC(=O)c1ccc(-c2c(-c3cc(OC)c(OC)c(OC)c3)noc2C)cc1F	-14	0	16	3	1	.	.
COc1ccc(OC)c(NC(=O)C2Cc3ccccc3CN2S(=O)(=O)c2ccc(F)cc2)c1 (stereo not drawn)	.	0	.	-7	.	.	.
CCOC(=O)Nc1ccc(S(=O)(=O)Nc2nccc(C)n2)cc1	-9	50*	-11	-27	1	-7%	-1%
CC(C)(C)C1CCC(N2CCN(c3ccccc3)CC2)CC1 (stereo not drawn)	-48	73*	86*	-35	2	5%	?
CC(C(=O)N(C)Cc1ccccc1)N1CCN(C/C=C/c2ccccc2)CC1 (stereo not drawn)	-4	69*	69*	-16	?	?	?
O=C(CN1CCN(c2ccccc2)CC1)Nc1ccc(Oc2ccccc2)cc1	18	55*	58*	-30	11	?	?
OC(COc1ccc(Br)cc1)CN1CCN(c2ccccc2)CC1 (stereo not drawn)	-14	61*	81*	-18	-3	?	?

From PubChem
